In test [1] the target is Paired box protein Pax-6 (Homo sapiens) (UniProt P26367). Kind of test: ATG_Pax6_CIS: Attagene CIS-FACTORIAL HepG2 Assay for human Paired Box 6 (PAX6) (AID 2282956). The note with it: HepG2 CIS-FACTORIAL PAX6 reporter transcription, RNA readout; actives raise or lower the signal. Put shortly: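 DMSO-referenced bidirectional fits of reporter mRNA fluorescence; HepG2 with transient cis-promoter MRTUs, 24 h post-dose, RT-PCR plus capillary electrophoresis detection.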

The nature of test [2]: ATG_PXRE_CIS: Attagene CIS-FACTORIAL HepG2 Assay for human Pregnane X Receptor Element (PXRE) (AID 2282957). The note with it: HepG2 Attagene CIS-FACTORIAL PXRE reporter, mRNA; actives raise or lower the signal. In outline:
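Using HepG2 transfected with multiple reporter transcription units, endogenous factor-driven transcription was scored as reporter mRNA after 24 h exposure.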

Test [3] in a line: ATG_PPRE_CIS: Attagene CIS-FACTORIAL HepG2 Assay for human Peroxisome Proliferator-activated Response Element (PPRE) (AID 2282958). The note with it: HepG2 PPRE cis-element reporter, Attagene transcription factor profiling; actives raise or lower the signal. In outline:
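DMSO served as negative control and baseline for bidirectional curve fitting. Signal came from PPRE-regulated reporter mRNA in HepG2 cells, measured 24 h post-dosing by RT-PCR, 6-FAM primer extension and capillary electrophoresis.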

Test [4] can be described thus: ATG_RORE_CIS: Attagene CIS-FACTORIAL HepG2 Assay for human RAR-related Orphan Receptor Element (RORE) (AID 2282959). The note with it: HepG2 Attagene cis-factorial RORE reporter, mRNA; actives raise or lower the signal. In outline: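 Transfect HepG2 with MRTUs; treat 24 h; extract RNA; RT with oligo(dT); PCR with reporter-specific primers; 6-FAM primer extension; HpaI digest 2 h at 37 C; capillary electrophoresis. Fit vs DMSO, bidirectional.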

A short description of test [5]: ATG_Sox_CIS: Attagene CIS-FACTORIAL HepG2 Assay for human SRY-box transcription factor (SOX) (AID 2282960). The note with it: HepG2 Attagene cis-factorial SOX reporter, mRNA; actives raise or lower the signal. In outline:
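Fluorescence-labelled cDNA fragments from reporter transcripts, sized by CE, give the signal. Cells: HepG2, transiently transfected with cis-regulated reporter units. Exposure 24 h; DMSO negative control; bidirectional curve fitting.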

The target of test [6] is Transcription factor Sp1 (Homo sapiens) (UniProt P08047). The experiment in a line: ATG_Sp1_CIS: Attagene CIS-FACTORIAL HepG2 Assay for human Specificity Protein 1 (Sp1) (AID 2282961). Conditions: HepG2 Sp1 cis-reporter transcription, actives raise or lower the signal. In outline: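 Chemicals are dosed onto HepG2 cells transfected with multiple cis-promoter reporter constructs, and after 24 h reporter RNA is reverse-transcribed, PCR-amplified and resolved by capillary electrophoresis for fluorescence quantitation; activity is scored up or down against DMSO.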
Sequence of Transcription factor Sp1 (Homo sapiens) (P08047 whole entry, looked up): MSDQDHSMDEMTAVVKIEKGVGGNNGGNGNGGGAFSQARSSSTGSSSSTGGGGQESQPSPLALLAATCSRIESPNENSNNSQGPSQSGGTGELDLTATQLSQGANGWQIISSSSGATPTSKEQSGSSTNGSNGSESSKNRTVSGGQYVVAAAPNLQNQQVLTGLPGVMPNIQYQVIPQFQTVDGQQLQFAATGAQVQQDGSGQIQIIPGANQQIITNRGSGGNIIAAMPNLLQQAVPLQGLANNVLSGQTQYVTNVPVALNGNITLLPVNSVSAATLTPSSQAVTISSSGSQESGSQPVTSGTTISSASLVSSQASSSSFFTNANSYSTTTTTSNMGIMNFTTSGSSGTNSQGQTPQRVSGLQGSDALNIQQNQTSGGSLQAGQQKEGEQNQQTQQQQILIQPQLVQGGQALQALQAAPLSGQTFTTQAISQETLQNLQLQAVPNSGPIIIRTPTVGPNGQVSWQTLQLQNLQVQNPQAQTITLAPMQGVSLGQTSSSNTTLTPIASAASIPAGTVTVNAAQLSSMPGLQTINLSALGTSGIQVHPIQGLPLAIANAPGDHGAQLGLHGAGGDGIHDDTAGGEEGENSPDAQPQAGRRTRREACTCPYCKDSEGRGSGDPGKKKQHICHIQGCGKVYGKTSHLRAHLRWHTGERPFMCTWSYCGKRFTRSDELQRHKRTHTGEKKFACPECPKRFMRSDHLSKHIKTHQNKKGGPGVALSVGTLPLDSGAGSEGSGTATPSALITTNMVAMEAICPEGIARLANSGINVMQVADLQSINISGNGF

The nature of test [7]: ATG_SREBP_CIS: Attagene CIS-FACTORIAL HepG2 Assay for human Sterol Regulatory Element Binding (SREBP) (AID 2282962). The note with it: HepG2 Attagene cis-factorial SREBP reporter, mRNA; actives raise or lower the signal. Put shortly: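 In this cis-format assay, HepG2 liver cells express reporters controlled by promoter elements responsive to native transcription factors. Exposure lasts 24 h; reporter mRNA fluorescence from capillary electrophoresis gives the signal, fitted bidirectionally against DMSO.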

Test [8] deals with Signal transducer and activator of transcription 3 (Homo sapiens) (UniProt P40763). Kind of test: ATG_STAT3_CIS: Attagene CIS-FACTORIAL HepG2 Assay for human Signal Transducer and Activator of Transcription 3 (STAT3) (AID 2282963). The note with it: HepG2, Attagene cis-factorial STAT3 reporter transcription; actives raise or lower the signal. Put shortly: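 Readout is reporter transcript quantified by RT-PCR and capillary electrophoresis, with 6-FAM primer extension and HpaI digestion. Total RNA is taken 24 h after dosing transiently transfected HepG2 carrying cis-regulated reporter units. Bidirectional fit against DMSO.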
Sequence of Signal transducer and activator of transcription 3 (Homo sapiens) (P40763 whole entry, looked up): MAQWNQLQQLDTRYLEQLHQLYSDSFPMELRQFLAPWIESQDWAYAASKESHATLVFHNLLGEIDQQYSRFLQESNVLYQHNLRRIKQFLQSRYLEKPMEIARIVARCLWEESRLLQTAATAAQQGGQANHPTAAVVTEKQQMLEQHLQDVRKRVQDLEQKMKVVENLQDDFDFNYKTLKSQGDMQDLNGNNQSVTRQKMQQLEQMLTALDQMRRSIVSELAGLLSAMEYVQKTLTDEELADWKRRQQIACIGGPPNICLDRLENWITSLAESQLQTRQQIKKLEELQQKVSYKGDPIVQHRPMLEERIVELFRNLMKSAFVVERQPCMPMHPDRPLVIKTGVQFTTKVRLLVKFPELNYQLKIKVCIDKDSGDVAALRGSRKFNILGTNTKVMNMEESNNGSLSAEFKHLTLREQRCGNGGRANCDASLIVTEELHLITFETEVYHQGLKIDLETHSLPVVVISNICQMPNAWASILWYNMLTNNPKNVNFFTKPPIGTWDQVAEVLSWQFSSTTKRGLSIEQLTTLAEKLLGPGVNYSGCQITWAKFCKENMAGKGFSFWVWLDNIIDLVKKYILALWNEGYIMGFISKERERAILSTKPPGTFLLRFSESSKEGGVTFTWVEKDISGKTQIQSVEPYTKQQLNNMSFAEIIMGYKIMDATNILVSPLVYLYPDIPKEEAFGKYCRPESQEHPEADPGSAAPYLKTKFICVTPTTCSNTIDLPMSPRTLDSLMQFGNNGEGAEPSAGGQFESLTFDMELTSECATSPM

Test [9] can be described thus: ATG_TA_CIS: Attagene CIS-FACTORIAL HepG2 Assay for human TA Basal Promoter (AID 2282964). The note with it: HepG2 Attagene CIS-factorial TA basal promoter reporter; actives raise or lower the signal. Put shortly: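 Read-out: fluorescent reporter-transcript fragments resolved by capillary electrophoresis after RT-PCR and HpaI digestion. Source: HepG2 cells carrying transiently transfected multi-reporter cis constructs, treated 24 h. Endpoint fitted bidirectionally relative to DMSO.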

Test [10] can be described thus: ATG_TCF_b_cat_CIS: Attagene CIS-FACTORIAL HepG2 Assay for human T-Cell-Factor with beta-catenin (TCF/b-cat) (AID 2282965). Conditions: HepG2 TCF/beta-catenin cis-reporter transcription, actives raise or lower the signal. Put shortly:
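Measured: reporter mRNA in HepG2 transiently transfected with cis-promoter reporter units, 24 h after chemical addition. Fitting was bidirectional, DMSO as negative control.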

Values joined by “and” are separate entries in the source; they are usually repeats but may differ in a detail not shown here. Equal entries are not always repeated. The source holds several records for some structures; these can differ, active in one and inactive in another. Active and inactive are the calls of the source. The calls were made as follows: active = hit-call score of the fitted dose curve at least 0.9, where 1 is the maximum; inactive = score below 0.9.

Sequence of Paired box protein Pax-6 (Homo sapiens) (P26367 whole entry, looked up): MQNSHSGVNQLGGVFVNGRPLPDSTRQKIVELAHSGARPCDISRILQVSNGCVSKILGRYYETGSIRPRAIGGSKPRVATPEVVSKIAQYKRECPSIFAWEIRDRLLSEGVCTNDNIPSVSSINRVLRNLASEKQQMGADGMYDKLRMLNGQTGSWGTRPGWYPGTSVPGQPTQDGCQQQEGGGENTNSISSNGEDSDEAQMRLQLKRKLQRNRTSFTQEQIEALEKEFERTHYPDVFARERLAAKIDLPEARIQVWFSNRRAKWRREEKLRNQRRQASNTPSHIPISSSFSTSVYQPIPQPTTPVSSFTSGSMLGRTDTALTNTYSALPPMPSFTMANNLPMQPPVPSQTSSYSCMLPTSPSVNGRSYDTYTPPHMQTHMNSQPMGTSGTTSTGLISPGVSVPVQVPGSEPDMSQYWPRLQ

The AC50 is the concentration giving half of the maximal activity seen. For `Oc1cccc2cccnc12`, the result in test [1], in [3], in [4], in [5], in test [6] and in test [7] was inactive. For the same compound, the result in test [8], in [9] and in test [10] was inactive. Also, the AC50 in test [2] was 27.5 µM (active) and 95.5 µM (active).
Regarding `COc1cc(OC)nc(NC(=O)NS(=O)(=O)c2ncccc2C(=O)N(C)C)n1`, the compound was called inactive in test [1], in [2], in [3], in [4], in test [6] and in test [7]. Besides, the compound was called inactive in test [8], in [9] and in [10].
In the case of `C=CCc1ccc(OC)cc1`, the compound was classed as inactive in test [1], in [3], in [4], in test [5], in test [6] and in test [7]. In addition, the compound was called inactive in test [8], in test [9] and in test [10]. Further, in test [2], the AC50 is 26.6 µM (active).
As for `COC[C@H](C)N(C(=O)CCl)c1c(C)csc1C`, the result in test [1], in test [3], in [4], in [6], in test [7] and in test [8] was inactive. The outcome in [9] and in test [10] was inactive. In [2], the AC50 was 30.6 µM (active).
For `CCNc1nc(NC(C)(C)C)nc(SC)n1`, the compound was called inactive in test [1], in [4], in test [5], in [6], in test [7] and in [8]. Besides, the result in test [9] and in [10] was inactive. Moreover, the AC50 is 1.67 µM (active) in test [2] and 144 µM (active) in [3].
Turning to `COC(=O)Cc1ccccc1`, the call in test [1], in [2], in test [3], in test [4], in test [5] and in test [6] was inactive. The compound was classed as inactive in test [7], in test [8], in [9] and in test [10].
For the compound `COS(=O)(=O)c1ccc(C)cc1`, the call in [1], in test [2], in [3], in [4], in [5] and in test [6] was inactive. For the same compound, the compound was called inactive in test [7], in [8], in [9] and in [10].
Turning to `ClC1=C(Cl)[C@]2(Cl)[C@H]3[C@H]([C@H]4C=C[C@H]3C4)[C@@]1(Cl)C2(Cl)Cl`, the call in test [1], in test [3], in test [4], in [6], in test [7] and in [8] was inactive. The compound was called inactive in test [9] and in test [10]. Further, the half-maximal activity concentration (AC50) in test [2] was 1.6 µM (active).
Take `CCc1ccccc1N`: the call in test [1], in [3], in [4], in [5], in test [6] and in test [7] was inactive. Further, the result in test [8], in test [9] and in test [10] was inactive. The AC50 in test [2] was 68.3 µM (active).
Regarding `Nc1cccc2ccccc12`, the call in test [1], in test [3], in test [4], in [6], in test [8] and in test [9] was inactive. In test [10], the compound was classed as inactive. In addition, the AC50 is 25.7 µM (active) in test [2] and 170 µM (active) in test [7].
Regarding `Cc1ccccc1N`, the compound was classed as inactive in test [1], in [2], in [4], in test [5], in test [6] and in test [7]. For the same compound, the call in [8], in test [9] and in [10] was inactive.
In the case of `CN(CCCC(=O)c1cccnc1)N=O`, the compound was called inactive in [1], in test [3], in test [4], in test [6], in test [7] and in test [8]. The compound was classed as inactive in test [9] and in test [10]. For the same compound, the AC50 in test [2] is 27.2 µM (active).
Take `CC1(C)Cc2cccc(O)c2O1`: the outcome in [1], in [4], in [5], in test [6], in [7] and in [8] was inactive. Further, the compound was called inactive in [9] and in [10]. The AC50 in test [2] is 7.98 µM (active).
As to `CCOC(=O)/C=C(C)/C=C/C[C@@H](C)CCCC(C)C`, the result in [1], in test [3], in [5], in test [6], in test [9] and in test [10] was inactive. The AC50 in test [2] was 2.55 µM (active); in [7], 124 µM (active); in [8], 176 µM (active).
Turning to `CCCCP(CCCC)CCCC`, the compound was called inactive in test [1], in test [4], in test [5], in [6], in [7] and in test [8]. Moreover, the compound was called inactive in test [9] and in test [10]. Further, the concentration at half-maximal activity (AC50) in test [2] is 23.6 µM (active).
For `COC(=O)c1sccc1S(=O)(=O)NC(=O)Nc1nc(C)nc(OC)n1`, the compound was called inactive in test [1], in test [2], in test [3], in [5], in test [6] and in [7]. For the same compound, the outcome in [8], in test [9] and in [10] was inactive.
With `O=C(O)C(F)(F)C(F)(F)C(F)(F)C(F)(F)C(F)(F)C(F)(F)F`, the half-maximal activity concentration (AC50) was 40.2 µM (active) in test [2] and 63.7 µM (active) in [3]. For the same compound, the compound was classed as inactive in [2], in [3], in [4], in test [5], in test [6] and in test [7]. The result in test [8], in test [9] and in [10] was inactive.
On to `CCC[CH2][Sn]([CH2]CCC)([CH2]CCC)[O]C(=O)c1ccccc1`, for which the call in test [1], in test [2], in [5], in test [6], in [7] and in test [8] was inactive. For the same compound, the compound was called inactive in [9] and in [10]. Also, in [3], the concentration at half-maximal activity (AC50) is 0.0115 µM (active).
`Cc1cc(=O)[nH]o1`: the outcome in test [1], in [3], in [4], in [6], in test [7] and in test [8] was inactive. Besides, the compound was called inactive in [9] and in [10]. Further, in [2], the AC50 is 42.8 µM (active).
Regarding `CCSC(C)CC1CC(=O)C(C(CC)=NOC/C=C/Cl)=C(O)C1` (configuration not stated), the outcome in test [1], in test [3], in test [4], in test [6], in [7] and in test [8] was inactive. Also, the result in test [9] and in [10] was inactive. For the same compound, in test [2], the half-maximal activity concentration (AC50) is 5.61 µM (active).
For `CCC1(c2ccc(N)cc2)CCC(=O)NC1=O` (configuration not stated), the result in test [1], in test [4], in test [5], in test [6], in test [7] and in [8] was inactive. Besides, the compound was classed as inactive in test [9] and in [10]. In addition, in test [2], the concentration at half-maximal activity (AC50) was 64.9 µM (active).
Turning to `O=[N+]([O-])c1ccc(O)c([N+](=O)[O-])c1`, the result in test [1], in test [2], in [4], in [6], in [7] and in [8] was inactive. In addition, the call in [9] and in test [10] was inactive.
Turning to `COc1cc2c(cc1OC)[C@@]13CCN4CC5=CCO[C@H]6CC(=O)N2[C@H]1[C@H]6[C@H]5C[C@H]43`, the result in test [1], in test [4], in [6], in [7], in test [8] and in test [9] was inactive. Moreover, in test [10], the call was inactive. Further, the concentration at half-maximal activity (AC50) in test [2] was 36.6 µM (active).
With `CC1CN1P(=O)(N1CC1C)N1CC1C` (configuration not stated), the call in test [1], in test [2], in test [4], in test [5], in test [6] and in test [7] was inactive. The compound was called inactive in [8], in [9] and in test [10].

Values taken from PubChem BioAssay (EPA / NIEHS).
